Drawing on PubChem BioAssay (Tox21), this text covers Potency and outcome for 11 molecules.

Test [1] in a line: qHTS assay to identify small molecule agonists of the sonic hedgehog signaling (Shh) pathway (AID 1259368; calls by dose curve;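 further: NIH/3T3-derived 3T3Gli1-Luc cells carrying a stable Gli1-driven firefly luciferase reporter; series mostly up to about 92 µM; nearly all actives have a fitted effect of over 15% in size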). A digest of the protocol:
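Steps: seed 3T3 Gli1-Luc cells, incubate 4 hr at 37 C, pin-transfer compounds in DMSO alongside a positive control, incubate 24 hr, add luciferase detection reagent, wait 30 min at room temperature, read luminescence.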

Test [2] is described as follows: qHTS assay to identify small molecule antagonists of the sonic hedgehog signaling (Shh) pathway (AID 1259369; calls by dose curve; further: nearly all actives have a fitted effect of over 45% in size; further: potency means the concentration at half of the fitted maximal effect). A digest of the protocol: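 Inhibition of Shh signalling is measured as reduced Gli1-response-element firefly luciferase output in an NIH/3T3-derived stable reporter clone stimulated with conditioned medium for 24hr.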
Background: qHTS replaces the single test concentration by a dilution series.

The nature of test [3]: qHTS assay to identify small molecule agonists of the androgen receptor (AR) signaling pathway in the presence of an antagonist - cell viability counter screen (AID 1259379).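 Further: MDA-kb2 human breast cancer cells carrying an MMTV luciferase reporter; series mostly up to about 92 µM; nearly all actives have a fitted effect of over 25% in size.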 A digest of the protocol:
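Fluorescence from CellTiter-Fluor, added after 15 hr and read 1 hr later, gave cell viability. Cells were MDA-kb2 exposed to compounds (15 concentrations) in the presence of 3.0uM nilutamide at 37C, 0% CO2.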

Test [4] in a line: qHTS assay to identify small molecule agonists of the estrogen receptor beta (ER-beta) signaling pathway - cell viability counter screen (AID 1259380). Further: nearly all actives have a fitted effect of over 30% in size. Further: potency means the concentration at half of the fitted maximal effect. A digest of the protocol: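 Same-well viability counter screen. Cells: ER-beta-UAS-bla HEK293T, plated 6 hr before compound, in 2% charcoal-stripped FBS. Compound exposure 16 hr, 37C; viability by CellTiter-Glo luminescence after 30 min at room temperature.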

Test [5] in a line: qHTS assay to identify small molecule antagonists of the estrogen receptor beta (ER-beta) signaling pathway - cell viability counter screen (AID 1259382). Further: nearly all actives have a fitted effect of over 55% in size. Further: potency means the concentration at half of the fitted maximal effect. A digest of the protocol: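 Following a 6 hr plating period, HEK293T cells carrying a UAS-driven beta-lactamase reporter under ER-beta control received compounds and 1nM E2 (final). After 16 hr at 37C and 2 hr substrate loading, CellTiter-Glo luminescence indicated viability.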

Test [6] is described as follows: qHTS assay to identify small molecule agonists or antagonists of the thyroid stimulating hormone receptor (TSHR) signaling pathway - wild type cell line counter screen (AID 1259384; calls by dose curve). A digest of the protocol: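 Wild-type HEK293 cells were plated 18 h at 37 C/5% CO2, pin-dosed with compound plus Ro20-1724 medium, held 30 min at room temperature, then given cAMP-d2 and anti-cAMP-cryptate; fluorescence was read after 1 h. Fifteen concentrations, triplicate.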

Test [7] deals with Thyrotropin receptor (Homo sapiens) (UniProt P16473). Nature of the test: qHTS assay to identify small molecule antagonists of the thyroid stimulating hormone receptor (TSHR) signaling pathway (AID 1259385; calls by dose curve; further: nearly all actives have a fitted effect of over 20% in size). A digest of the protocol:
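TSHR-HEK293 cells were plated and held 18 h at 37C/5% CO2, then given compound plus Ro20-1724 and stimulated with TSH at 1.5 ng/mL final. After 30 min at room temperature, cAMP was detected with cAMP-d2/anti-cAMP-cryptate (1 h) by fluorescence.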

Test [8] can be described thus: qHTS assay to identify small molecule agonists of the estrogen receptor alpha (ER-alpha) signaling pathway in the presence of an antagonist - cell viability counter screen (AID 1259386).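 Further: series mostly up to about 92 µM; cells exposed to compounds for 22 h at 37 °C before the viability read; nearly all actives have a fitted effect of over 30% in size.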 A digest of the protocol: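 Cells are starved of estrogens for 5 days in charcoal-stripped serum, seeded for 24hr and co-treated with ICI-182,780 (10.0nM final) and test compounds. After 22hr at 37C, viability is read as CellTiter-Fluor fluorescence.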

Test [9] addresses Progesterone receptor (Homo sapiens) (UniProt P06401). Description: qHTS assay to identify small molecule antagonists of the progesterone receptor (PR) signaling pathway (AID 1346795; active means well fitted inhibition curve with a large enough effect in the signal ratio in the repeat runs, not every such curve was filed as active; the % refers to the signal ratio; further: potency means the concentration at half of the fitted maximal effect). A digest of the protocol:
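Inhibition of R5020-induced (1 nM final) beta-lactamase reporter signal in PR-UAS-bla HEK293T cells was scored by FRET fluorescence after overnight (16 hr) compound treatment.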

Test [10] in a line: qHTS assay to identify small molecule antagonists of the progesterone receptor (PR) signaling pathway - cell viability counter screen (AID 1346798). Further: series mostly up to about 92 µM; nearly all actives have a fitted effect of over 50% in size. A digest of the protocol: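 ATP content as viability readout: CellTiter-Glo luminescence, 30 min room temperature, in PR-UAS-bla HEK293T cells after 16 hr compound/R5020 treatment at 37C and 5% CO2.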
A short description of test [11]: qHTS assay to identify small molecule agonists of the progesterone receptor (PR) signaling pathway - cell viability counter screen (AID 1346799; calls by dose curve; further: nearly all actives have a fitted effect of over 45% in size). A digest of the protocol: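 Cytotoxicity in PR-bla HEK293T cells: 16 h compound, 37C; CellTiter-Glo added post-FRET read; luminescence after 30 min RT.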
Test [12] can be described thus: qHTS assay to identify small molecule antagonists of the TGF-beta/Smad signaling pathway - cell viability counter screen (AID 1346824). Further: nearly all actives have a fitted effect of over 50% in size. A digest of the protocol:
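SBE-bla HEK 293T cells were plated overnight at 37 C, then given compounds in DMSO plus TGF-beta1 (added as 0.25 ng/mL solution) for 5 hr. After the bla read, CellTiter-Glo was added to the same wells and luminescence read after 30 min at room temperature.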

Test [13] is described as follows: qHTS assay to identify small molecule agonists of the TGF-beta/Smad signaling pathway - cell viability counter screen (AID 1346829). Further: top concentration of the series differs between compounds; nearly all actives have a fitted effect of over 45% in size. A digest of the protocol:
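SBE-bla HEK 293T cells plated overnight, compound exposure 5 hr at 37 C. Viability read in the same wells by CellTiter-Glo luminescence after 30 min at room temperature, following the beta-lactamase read.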

Test [14] can be described thus: qHTS assay to identify small molecule agonists of the TGF-beta/Smad signaling pathway (AID 1346859; active means well fitted activation curve with a large enough effect in the signal ratio in the repeat runs, not every such curve was filed as active; the % refers to the signal ratio; further: series mostly up to about 77 µM). A digest of the protocol:
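Stable Smad binding element-beta-lactamase HEK 293T cells; 5 hr compound exposure at 37 C under 5% CO2; 2 hr room-temperature substrate step; fluorescence excited at 405 nm, collected at 460 nm and 530 nm.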

For test [15], the target named is Thyrotropin-releasing hormone receptor (Homo sapiens) (UniProt P34981). Description: qHTS assay to identify small molecule antagonists of the thyrotropin-releasing hormone receptor (TRHR) signaling pathway (AID 1346877; active means well fitted inhibition curve with a large enough effect in the repeat runs, not every such curve was filed as active; further: potency means the concentration at half of the fitted maximal effect). A digest of the protocol: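 Cells (TRHR-HEK293) are plated and kept 18 h at 37 °C/5% CO2. A calcium-sensitive dye is added for 2 h, compound follows for 5 min at room temperature, and TRH is then given at 1 nM final.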

The target in test [16] is Progesterone receptor (Homo sapiens) (UniProt P06401). Nature of the test: qHTS assay to identify small molecule agonists of the progesterone receptor (PR) signaling pathway (AID 1346784; calls by dose curve; further: nearly all actives have a fitted effect of over 30% in size). A digest of the protocol:
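Using charcoal-stripped serum (2%) to limit endogenous steroids, PR-UAS-bla HEK 293T cells received compounds for 16 hr at 37C after 6 hr plating; beta-lactamase FRET fluorescence was recorded following 2 hr substrate loading at room temperature.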

Test [17] deals with Estrogen receptor (Homo sapiens) (UniProt P03372). Nature of the test: qHTS assay to identify small molecule agonists of the estrogen receptor alpha (ER-alpha) signaling pathway in the presence of an antagonist (AID 1259383; calls by dose curve; further: nearly all actives have a fitted effect of over 15% in size; further: potency means the concentration at half of the fitted maximal effect; on activation: top concentration of the series differs between compounds). A digest of the protocol:
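Cells are hormone-deprived for 5 days (charcoal-stripped FBS, no phenol red), plated for 24hr, spiked with 10.0nM ICI-182,780, then dosed at 15 concentrations. After 22hr at 37C, ONE-Glo luminescence reports ERE-luciferase activity.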

The target in test [18] is Androgen receptor (Homo sapiens) (UniProt P10275). Description: qHTS assay to identify small molecule agonists of the androgen receptor (AR) signaling pathway in the presence of an antagonist (AID 1259381; calls by dose curve; further: nearly all actives have a fitted effect of over 15% in size; further: potency means the concentration at half of the fitted maximal effect). A digest of the protocol:
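Cells are MDA-kb2 (human breast carcinoma, MMTV-luc, AR/GR responsive). Nilutamide is present at 3.0uM final throughout; compounds are added at 15 concentrations and incubated 16hr at 37C before ONE-Glo luminescence detection.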

Values joined by “and” are separate entries in the source; they are usually repeats but may differ in a detail not shown here. Identical values can stand only once. Inconclusive results are not listed. A structure can be active in one record and inactive in another. Active and inactive are the calls of the source. Unless noted, the call rests on the fitted dose curve; in most records, active means well fitted curve in the direction sought with a large enough effect in the repeat runs; inconclusive means weak or mixed curves; inactive means no such curve, though single readings can be large; an effect the other way counts as inactive or inconclusive.

Sequence of Progesterone receptor (Homo sapiens) (P06401 whole entry, looked up): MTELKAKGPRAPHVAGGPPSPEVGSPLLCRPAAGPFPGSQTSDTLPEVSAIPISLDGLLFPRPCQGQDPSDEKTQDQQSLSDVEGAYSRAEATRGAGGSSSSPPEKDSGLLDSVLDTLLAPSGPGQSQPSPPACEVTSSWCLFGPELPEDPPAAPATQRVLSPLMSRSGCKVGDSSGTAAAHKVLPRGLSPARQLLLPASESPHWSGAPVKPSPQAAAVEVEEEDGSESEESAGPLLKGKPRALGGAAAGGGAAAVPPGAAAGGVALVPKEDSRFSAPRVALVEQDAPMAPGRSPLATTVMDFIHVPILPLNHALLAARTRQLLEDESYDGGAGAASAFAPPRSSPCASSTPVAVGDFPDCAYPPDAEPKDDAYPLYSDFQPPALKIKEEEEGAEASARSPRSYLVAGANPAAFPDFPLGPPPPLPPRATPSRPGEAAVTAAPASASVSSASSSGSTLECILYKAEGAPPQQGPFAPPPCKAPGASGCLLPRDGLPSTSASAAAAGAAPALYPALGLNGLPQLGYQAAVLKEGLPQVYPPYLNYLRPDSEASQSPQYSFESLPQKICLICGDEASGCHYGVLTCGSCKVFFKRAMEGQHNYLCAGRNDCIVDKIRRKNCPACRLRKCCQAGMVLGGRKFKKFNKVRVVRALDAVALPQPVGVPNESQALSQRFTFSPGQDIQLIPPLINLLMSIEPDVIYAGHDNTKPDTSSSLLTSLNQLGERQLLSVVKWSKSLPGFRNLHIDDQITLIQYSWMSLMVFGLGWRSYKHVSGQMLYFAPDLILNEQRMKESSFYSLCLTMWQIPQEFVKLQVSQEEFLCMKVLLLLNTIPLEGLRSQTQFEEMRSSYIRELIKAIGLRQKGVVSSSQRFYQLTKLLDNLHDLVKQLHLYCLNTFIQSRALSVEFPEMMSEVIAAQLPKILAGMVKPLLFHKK
Sequence of Estrogen receptor (Homo sapiens) (P03372 whole entry, looked up): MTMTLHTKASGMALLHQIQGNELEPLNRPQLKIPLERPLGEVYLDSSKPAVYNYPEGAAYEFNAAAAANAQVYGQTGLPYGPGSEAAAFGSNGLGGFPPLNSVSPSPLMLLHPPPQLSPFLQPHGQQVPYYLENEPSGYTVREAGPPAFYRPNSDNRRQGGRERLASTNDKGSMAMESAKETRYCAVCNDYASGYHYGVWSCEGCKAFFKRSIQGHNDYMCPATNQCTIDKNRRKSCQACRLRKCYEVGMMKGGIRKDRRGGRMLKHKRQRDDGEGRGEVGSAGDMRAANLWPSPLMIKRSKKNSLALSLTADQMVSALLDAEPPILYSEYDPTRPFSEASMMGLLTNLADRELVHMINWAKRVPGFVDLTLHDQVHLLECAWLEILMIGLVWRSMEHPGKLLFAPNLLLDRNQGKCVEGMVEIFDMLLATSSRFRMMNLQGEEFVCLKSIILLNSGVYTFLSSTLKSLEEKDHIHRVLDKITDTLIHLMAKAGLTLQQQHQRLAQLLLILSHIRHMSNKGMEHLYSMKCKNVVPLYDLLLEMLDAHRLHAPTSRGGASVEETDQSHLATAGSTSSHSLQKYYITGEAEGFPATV
Sequence of Thyrotropin receptor (Homo sapiens) (P16473 whole entry, looked up): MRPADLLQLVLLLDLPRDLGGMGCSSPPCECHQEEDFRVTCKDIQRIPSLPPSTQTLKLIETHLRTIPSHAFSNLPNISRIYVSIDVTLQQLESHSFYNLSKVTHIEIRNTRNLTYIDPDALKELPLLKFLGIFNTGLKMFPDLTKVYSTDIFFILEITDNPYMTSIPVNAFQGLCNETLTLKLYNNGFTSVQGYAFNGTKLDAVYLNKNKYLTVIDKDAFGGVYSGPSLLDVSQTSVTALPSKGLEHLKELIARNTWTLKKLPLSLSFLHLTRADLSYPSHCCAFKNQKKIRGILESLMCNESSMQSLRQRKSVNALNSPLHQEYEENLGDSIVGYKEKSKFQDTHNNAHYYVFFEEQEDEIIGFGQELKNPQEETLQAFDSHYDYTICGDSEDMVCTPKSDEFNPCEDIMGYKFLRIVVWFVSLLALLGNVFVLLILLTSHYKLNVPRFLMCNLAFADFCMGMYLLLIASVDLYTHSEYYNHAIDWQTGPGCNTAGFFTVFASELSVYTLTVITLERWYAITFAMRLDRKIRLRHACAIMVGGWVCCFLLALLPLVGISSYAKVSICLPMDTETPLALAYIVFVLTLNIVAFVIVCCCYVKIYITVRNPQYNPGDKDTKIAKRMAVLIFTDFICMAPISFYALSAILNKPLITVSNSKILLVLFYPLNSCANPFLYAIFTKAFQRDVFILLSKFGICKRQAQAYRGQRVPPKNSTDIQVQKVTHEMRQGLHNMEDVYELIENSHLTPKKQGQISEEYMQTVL
Sequence of Androgen receptor (Homo sapiens) (P10275 whole entry, looked up): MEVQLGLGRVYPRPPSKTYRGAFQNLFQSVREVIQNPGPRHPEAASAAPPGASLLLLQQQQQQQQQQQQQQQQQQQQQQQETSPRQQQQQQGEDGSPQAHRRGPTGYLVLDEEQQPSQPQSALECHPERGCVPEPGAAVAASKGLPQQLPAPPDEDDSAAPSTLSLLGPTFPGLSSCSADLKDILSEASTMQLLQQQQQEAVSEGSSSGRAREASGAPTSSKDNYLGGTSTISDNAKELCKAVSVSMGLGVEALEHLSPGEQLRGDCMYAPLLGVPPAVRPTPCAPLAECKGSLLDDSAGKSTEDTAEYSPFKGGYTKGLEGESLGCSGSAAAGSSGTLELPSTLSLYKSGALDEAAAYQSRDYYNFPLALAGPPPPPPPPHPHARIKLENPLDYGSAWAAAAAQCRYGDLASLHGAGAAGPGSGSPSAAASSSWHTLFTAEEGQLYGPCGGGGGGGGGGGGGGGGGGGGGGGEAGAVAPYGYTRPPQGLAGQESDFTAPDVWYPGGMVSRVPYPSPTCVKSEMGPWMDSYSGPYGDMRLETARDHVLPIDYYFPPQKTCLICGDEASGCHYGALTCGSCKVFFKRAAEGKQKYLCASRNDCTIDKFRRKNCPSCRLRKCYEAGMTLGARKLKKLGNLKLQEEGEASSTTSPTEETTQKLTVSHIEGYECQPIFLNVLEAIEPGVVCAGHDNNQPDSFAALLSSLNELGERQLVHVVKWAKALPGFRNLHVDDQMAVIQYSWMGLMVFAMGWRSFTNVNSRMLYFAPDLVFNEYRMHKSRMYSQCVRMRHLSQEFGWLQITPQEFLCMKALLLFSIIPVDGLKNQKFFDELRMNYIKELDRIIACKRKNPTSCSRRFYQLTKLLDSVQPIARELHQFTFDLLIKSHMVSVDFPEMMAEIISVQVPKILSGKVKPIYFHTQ
Sequence of Thyrotropin-releasing hormone receptor (Homo sapiens) (P34981 whole entry, looked up): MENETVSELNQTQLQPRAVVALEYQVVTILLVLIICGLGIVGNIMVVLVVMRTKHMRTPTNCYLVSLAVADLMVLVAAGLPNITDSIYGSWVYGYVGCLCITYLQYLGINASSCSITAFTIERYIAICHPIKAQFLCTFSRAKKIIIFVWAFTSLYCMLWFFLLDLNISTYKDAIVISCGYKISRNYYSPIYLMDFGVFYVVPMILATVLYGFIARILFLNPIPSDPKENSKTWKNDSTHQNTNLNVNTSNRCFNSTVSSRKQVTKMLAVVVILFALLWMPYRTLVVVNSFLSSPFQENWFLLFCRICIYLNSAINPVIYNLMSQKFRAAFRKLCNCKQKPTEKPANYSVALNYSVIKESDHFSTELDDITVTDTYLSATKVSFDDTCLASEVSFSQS

`CCN(CC)N=O`: the Potency entry in [1], in test [2], in [3], in [4], in [5] and in [8] was “inactive” in each case. For the same molecule, the Potency result in test [9], in test [10], in test [11], in test [12], in test [13] and in test [15] was “inactive” each time. The result in test [6], in [7] and in [14] was inactive.
With `CC(C)(c1cc(Cl)c(O)c(Cl)c1)c1cc(Cl)c(O)c(Cl)c1`, the Potency result in test [1], in test [3], in [8], in test [10], in [11] and in [12] was “inactive” each time. The Potency entry in [13] was “inactive”. Further, the Potency was 30.6 µM (active) and 34.4 µM (active) in test [2]; 7.7 µM (active) in test [9]; 30.1 µM (active) in [15]. For the same molecule, the call in test [6], in test [7] and in [14] was inactive.
With `ClC1C(Cl)C(Cl)C(Cl)C(Cl)C1Cl` (stereo not given), the Potency entry in test [1], in test [2], in [3], in test [8], in test [16] and in test [9] was “inactive” each time. Besides, the Potency result in test [10], in [11], in [12], in test [13] and in test [15] was “inactive” throughout. The Potency result in test [4] was “inactive and 27.3 µM (active) and 54.5 µM (active)”. The molecule was called inactive in [6], in [7] and in test [14].
As for `S=C1NCCN1`, the Potency result in test [1], in [2], in test [3], in test [5], in test [8] and in test [9] was “inactive” throughout. For the same molecule, the Potency entry in test [10], in test [11], in test [12], in [13] and in test [15] was “inactive” throughout. For the same molecule, the call in [6], in [7] and in [14] was inactive.
As for `CC(C)=CC1C(C(=O)OCc2coc(Cc3ccccc3)c2)C1(C)C` (stereo not given), the Potency entry in test [1], in test [3], in test [17], in test [8], in test [16] and in test [10] was “inactive” throughout. Besides, the Potency result in test [11], in test [12] and in test [13] was “inactive” throughout. Moreover, the Potency is 24.4 µM (active) and 30.6 µM (active) in [2]; 48.6 µM (active) in test [9]. Also, the result in test [6] and in test [14] was inactive.
With `CCC(=O)O[C@H]1CC[C@H]2[C@@H]3CCC4=CC(=O)CC[C@]4(C)[C@H]3CC[C@]12C`, the Potency entry in [1], in test [3], in test [8], in test [10], in [12] and in test [13] was “inactive” each time. Also, the Potency in test [2] was 30.6 µM (active) and 18.8 µM (active); in [18], 48.6 nM (active) and 47.3 nM (active); in [5] it was 61.1 µM (active) and inactive; in [17], 7.7 µM (active) and 9.44 µM (active); in test [9], 0.486 µM (active). The call in test [6], in test [7] and in test [14] was inactive.
For the molecule `CNC(=O)Oc1cccc2c1OC(C)(C)O2`, the Potency result in [1], in test [2], in [3], in test [4], in [17] and in [8] was “inactive” throughout. The Potency result in [16], in test [9], in test [10], in test [11], in test [12] and in [13] was “inactive” throughout. Further, the Potency result in test [15] was “inactive”. The outcome in test [6], in test [7] and in test [14] was inactive.
Turning to `CCN(CC)C(=O)SCc1ccc(Cl)cc1`, the Potency entry in test [1], in test [2], in [3], in test [5], in test [17] and in [8] was “inactive” in each case. The Potency entry in [10], in [11], in [12], in [13] and in [15] was “inactive” each time. Besides, the result in test [6] and in [14] was inactive. For the same molecule, the Potency in test [9] was 25.1 µM (active) and 27.3 µM (active).
In the case of `CCOc1cc(C=O)ccc1O`, the Potency result in test [1], in test [2], in test [3], in test [4], in [8] and in [16] was “inactive” throughout. Moreover, the Potency result in test [9], in test [10], in test [11], in test [12], in [13] and in [15] was “inactive” throughout. In addition, the call in [6], in test [7] and in test [14] was inactive.
Consider `CCN(CC)C(=O)/C(Cl)=C(\C)OP(=O)(OC)OC`, for which the Potency entry in test [1], in test [2], in test [3], in test [18], in [17] and in test [8] was “inactive” throughout. Also, the Potency entry in [9], in test [10], in test [11], in [12], in test [13] and in [15] was “inactive” each time. For the same molecule, the call in test [6], in [7] and in test [14] was inactive.
Regarding `COc1ccc(C=O)cc1`, the Potency entry in [1], in test [2], in [3], in test [4], in test [5] and in [17] was “inactive” throughout. Moreover, the Potency result in test [8], in test [9], in [10], in test [11], in [12] and in test [13] was “inactive” in each case. Moreover, in test [15], the Potency result is “inactive”. For the same molecule, the outcome in test [6], in test [7] and in test [14] was inactive.
